From the supplement of paper PMC5919970
Where a name gives a salt, the structure may show the parent alone. The full ranking holds about 2,000 compounds; the median of “fractional viability relative to vehicle” is about 0.92, and the lowest 2% start at about 0.11. What follows is part of a selection rich in the lowest values, with near analogues and random picks from the rest.

System: TYKNU
Experiment: fractional viability relative to vehicle; TYKNU is a high-grade serous ovarian cancer line; higher = less growth inhibition
Conditions: 72 h, genotype: OPA1 knockout (sgOPA1 #2)
Method in brief: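 TYKNU control cells or lentiCRISPRv2 knockout derivatives were seeded at 500 cells per well into drug-stamped 384-well plates holding a ~2100-compound library at 2 or 10 μM, in duplicate. Cells were grown at 37 °C in 5% CO2 in RPMI 1640 with 10% FBS, and drug treatment lasted 72 h. Viability was read by Cell Titer Glo luminescence. Duplicate treatment wells were averaged and normalised to duplicate control wells from the same plate position.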

| SMILES | fractional viability (2uM) | fractional viability (10uM) |
| --- | --- | --- |
| OCCn1cc(-c2ccc3c(c2)CC/C3=N\O)c(-c2ccncc2)n1 | 1.14 | 0.942 |
| CCN(CC)CCCC(C)Nc1c2ccc(Cl)cc2nc2ccc(OC)cc12 (centres undefined) [Quinacrine 2HCl] | 0.837 | 0.105 |
| Cc1cc([N+](=O)[O-])ccc1NS(=O)(=O)c1cc(Cl)ccc1Cl | 0.656 | 0.476 |
| CS(=O)(=O)c1ccc(-c2nnc(/C=C/c3nnc(-c4ccc(C#N)cc4)o3)n2-c2ccccc2Cl)nc1 | 1.11 | 1.03 |
| Nc1cccc2c1CN(C1CCC(=O)NC1=O)C2=O (centres undefined) [Lenalidomide (CC-5013)] | 1.14 | 1.02 |
| O=C(NNc1ccccc1)c1ccncc1 | 0.769 | 0.792 |
| COc1ccc(C2=N[C@@H](c3ccc(Cl)cc3)[C@@H](c3ccc(Cl)cc3)N2C(=O)N2CCNC(=O)C2)c(OC(C)C)c1 [Nutlin-3] | 0.858 | 0.623 |
| C=CCc1ccc(O)c(-c2ccc(O)c(CC=C)c2)c1 [Honokiol] | 0.957 | 1.01 |
| CO[C@@H](C(=O)N1Cc2[nH]nc(NC(=O)c3ccc(N4CCN(C)CC4)cc3)c2C1)c1ccccc1 | 0.964 | 0.815 |
| CN(C)C(=O)c1ccc(S(=O)(=O)c2ccc(NC(=O)[C@@](C)(O)C(F)(F)F)c(Cl)c2)cc1 | 0.83 | 0.753 |
| CC(CNC(=O)c1cccnc1)NC(=O)c1cccnc1 (centres undefined) [Nicaraven] | 0.886 | 0.93 |
| CC1(C)CCC2=C(O1)c1ccccc1C(=O)C2=O [Beta-Lapachone] | 0.202 | 0.0483 |
| CCCC(=O)Nc1cccc(NC(=O)c2ccccc2Br)c1 | 1 | 1.07 |
| C=CCNC1=C2C[C@@H](C)C[C@H](OC)[C@H](O)[C@@H](C)/C=C(\C)[C@H](OC(N)=O)[C@@H](OC)/C=C\C=C(/C)C(=O)NC(=CC1=O)C2=O [17-AAG (Tanespimycin)] | 0.652 | 0.468 |
| CCc1cccc(CC)c1NC(=O)N1Cc2[nH]nc(NC(=O)c3ccc(N4CCN(C)CC4)cc3)c2C1 | 1.02 | 0.885 |
| O=C(/C=C/c1ccc2ccccc2n1)c1ccncc1 | 0.472 | 0.11 |
| CCCc1cc2c(N3CCN(C4=NCC(C)(C)S4)CC3)ncnc2s1 [MI-2 (Menin-MLL Inhibitor)] | 0.828 | 0.711 |
| CN(CCOc1ccc(NS(C)(=O)=O)cc1)CCc1ccc(NS(C)(=O)=O)cc1 [Dofetilide] | 1.08 | 0.78 |
| C=CC(=O)Nc1cccc(Oc2nc(Nc3ccc(N4CCN(C)CC4)cc3OC)ncc2Cl)c1 | 0.964 | 0.766 |
| CC(C)C[C@@H](C=O)NC(=O)[C@H](CC(C)C)NC(=O)[C@H](CC(C)C)NC(=O)OCc1ccccc1 | 0.236 | 0.144 |
| Cn1nnc(-c2ccc3c(c2)[nH]c2nc(Cc4ccccc4)nc(NC4CCC(N)CC4)c23)n1 (centres undefined) | 1.01 | 0.765 |
| CN(C)Cc1cccc(N/C(=C2\C(=O)Nc3cc(C(N)=O)ccc32)c2ccccc2)c1 | 0.93 | 0.993 |
| C[C@H]1COC2=C1C(=O)C(=O)c1c2ccc2c1CCCC2(C)C [Cryptotanshinone] | 0.361 | 0.0832 |
| COc1cc2/c(=N/c3ccc(Br)cc3F)nc[nH]c2cc1OCC1CCN(C)CC1 [Vandetanib (ZD6474)] | 1.31 | 0.638 |
| O=C(O)CSc1cc(NS(=O)(=O)c2ccc(Br)cc2)c2ccccc2c1O | 0.835 | 0.365 |
| N#C/C(=C\c1ccc(O)c(O)c1)C(=O)NCc1ccccc1 [AG-490 (Tyrphostin B42)] | 1.03 | 1.08 |

| SMILES | fractional viability (2uM) | fractional viability (10uM) |
| --- | --- | --- |
| [I-].[K+] [Potassium Iodide] | 1.07 | 0.971 |
| C/C=C1\NC(=O)[C@H]2CSSCC/C=C/[C@H](CC(=O)N[C@H](C(C)C)C(=O)N2)OC(=O)[C@H](C(C)C)NC1=O [Romidepsin (FK228, Depsipeptide)] | 0.0685 | 0.0492 |
| COc1cc2ncnc(Oc3ccc(CC(=O)Nc4cnn(C(C)C)c4)cc3)c2cc1OC | 0.949 | 0.942 |
| CN(C)Cc1cccc(N=C(c2ccccc2)c2c(O)[nH]c3cc(C(=O)N(C)C)ccc23)c1 | 1.13 | 0.78 |
| COc1cc(N2CCC(N)CC2)ccc1Nc1ncc(Cl)c(-c2c[nH]c3ccccc23)n1 | 0.672 | 0.177 |
| CC(C)C[C@H](NP(=O)(O)O[C@@H]1O[C@@H](C)[C@H](O)[C@@H](O)[C@H]1O)C(=O)N[C@@H](Cc1c[nH]c2ccccc12)C(=O)O [Phosphoramidon Disodium Salt] | 0.899 | 0.879 |
| CCCCCCCCCCCCc1ccc(S(=O)(=O)Nc2nncs2)cc1 | 1.06 | 1.05 |
| CCN1CCN(Cc2ccc(Nc3ncc(F)c(-c4cc(F)c5nc(C)n(C(C)C)c5c4)n3)nc2)CC1 | 0.602 | 0.0904 |
| COc1ccc(C2=N[C@@H](c3ccc(Cl)cc3)[C@@H](c3ccc(Cl)cc3)N2C(=O)N2CCNC(=O)C2)c(OC(C)C)c1 [Nutlin-3a] | 0.481 | 0.367 |
| Cc1nc(N(C)C(=O)Cc2ccc(-c3ccccn3)cc2)sc1S(N)(=O)=O [Pritelivir (BAY 57-1293)] | 0.924 | 0.791 |
| CN(NC(=O)CC(=O)NN(C)C(=S)c1ccccc1)C(=S)c1ccccc1 [Elesclomol (STA-4783)] | 0.0864 | 0.107 |
| c1ccc(Cn2c(-c3ccc(OC[C@H](C4CCNCC4)n4c(-c5ccccc5)nc5ccccc54)cc3)nc3ccccc32)cc1 [Deltarasin] | 1.14 | 0.0644 |
| Cc1cc(C(O)=C2C(=O)C(=O)N(CCCN3CCOCC3)C2c2ccncc2)ccc1OCc1ccccc1 (centres undefined) | 0.973 | 0.814 |
| COc1cc2nc(N3CCCC3)nc(NCCCCCN3CCCC3)c2cc1OC | 0.679 | 0.0949 |
| O=C(O)CCNC(=O)c1ccccc1 [Betamipron] | 1.14 | 0.982 |
| Cc1nc(C#Cc2ccnc(Cl)c2)c(C)n1-c1ccc(OC(F)(F)F)cc1 | 1.08 | 0.815 |
| COCC(=O)NC/C=C/c1ccc2ncnc(Nc3ccc(Oc4ccc(C)nc4)c(C)c3)c2c1 | 1.29 | 1.17 |
| CCn1c(=O)c(-c2ccc(-c3cncs3)cc2Cl)cc2cnc(Nc3ccc(N4CCN(C)CC4)cc3)nc21 | 0.914 | 0.64 |
| CC(C)NCC(O)COc1cccc2ccccc12 (centres undefined) [Propranolol HCl] | 0.809 | 1.12 |
| NS(=O)(=O)NCCNc1nonc1/C(=N/O)Nc1ccc(F)c(Br)c1 | 0.817 | 0.783 |
| O=C(O)CCC(=O)Nc1ccc(Br)cn1 [Bikinin] | 0.818 | 0.759 |
| CCCCCCCc1ccc(CCc2cccc(O)c2C(=O)O)cc1 | 0.96 | 0.73 |
| CC(C)(C)c1ccc(S(=O)(=O)NCc2ccc(C(=O)Nc3cccnc3)cc2)cc1 | 0.306 | 0.165 |
| CCCCCOc1ccc(-c2ccc(-c3ccc(C(=O)N[C@H]4C[C@@H](O)[C@@H](O)NC(=O)[C@@H]5[C@@H](O)[C@@H](C)CN5C(=O)[C@H]([C@@H](C)O)NC(=O)[C@H]([C@H](O)[C@@H](O)c5ccc(O)cc5)NC(=O)[C@@H]5C[C@@H](O)CN5C(=O)[C@H]([C@@H](C)O)NC4=O)cc3)cc2)cc1 | 1.02 | 0.857 |
| CC(C)n1cnc2c(NCCc3ccc(O)cc3)nc(-c3csc4ccccc34)nc21 [StemRegenin 1 (SR1)] | 1.1 | 0.769 |
| COc1ccc(CCC(=O)Nc2nc3ccc(Cl)cc3s2)cc1OC | 0.989 | 1.04 |
